Source: PubChem BioAssay (National Center for Advancing Translational Sciences (NCATS))
This is a sample that favours compounds with a hit; in the whole collection about 15% have one here.
ALOX12 inh = ALOX12 (human) lipoxygenase inhibition; P18054; purified 12hLO, xylenol orange hydroperoxide absorbance; 1.1% of 580,000 active; Potency, µM (doses to about 108 µM), actives largely listed as inhibitors; AID 1671190
Target sequence (P18054 whole entry, looked up): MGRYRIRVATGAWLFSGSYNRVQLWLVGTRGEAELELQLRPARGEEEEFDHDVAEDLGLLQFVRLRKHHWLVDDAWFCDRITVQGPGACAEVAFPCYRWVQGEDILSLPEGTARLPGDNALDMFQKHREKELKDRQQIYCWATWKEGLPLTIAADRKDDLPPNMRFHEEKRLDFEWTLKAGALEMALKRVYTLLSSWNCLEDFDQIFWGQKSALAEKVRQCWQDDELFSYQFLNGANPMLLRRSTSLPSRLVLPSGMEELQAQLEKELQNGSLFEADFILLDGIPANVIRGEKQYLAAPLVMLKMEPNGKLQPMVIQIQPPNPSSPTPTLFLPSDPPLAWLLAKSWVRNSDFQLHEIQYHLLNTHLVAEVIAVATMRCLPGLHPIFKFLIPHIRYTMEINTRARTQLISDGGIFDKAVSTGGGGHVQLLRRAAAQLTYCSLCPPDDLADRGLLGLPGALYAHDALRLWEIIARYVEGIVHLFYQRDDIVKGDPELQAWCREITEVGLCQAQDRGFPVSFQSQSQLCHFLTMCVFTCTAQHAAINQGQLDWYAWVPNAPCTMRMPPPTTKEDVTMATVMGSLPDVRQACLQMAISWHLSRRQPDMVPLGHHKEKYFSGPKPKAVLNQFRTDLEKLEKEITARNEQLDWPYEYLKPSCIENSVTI
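Purified human 12hLO (150 nM final) in 25 mM Hepes, 0.01% Triton X-100, pH 7.0 was preincubated 15 min at room temperature with compound. Then 40 uM arachidonic acid was added, 30 min. Hydroperoxide was read by Fe-XO absorbance ratio 573/405 nm.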
TDP1 cell noCPT = qHTS for Inhibitors of human tyrosyl-DNA phosphodiesterase 1 (TDP1): qHTS in cells in absence of CPT; DT40 Tdp1-/- hTDP1 cells, no CPT, ATP luminescence, 48 h; Potency, µM (series often up to 46.2 µM), usual class: inhibitors; 15% of 420,000 active; AID 686978, 2013; further: nearly all actives have a fitted effect of over 55% in size
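Chicken DT40 Tdp1-/- cells stably complemented with human TDP1 were seeded at 400 cells/well with DMSO in place of 20 nM camptothecin. After compound pinning, cells grew at least 48 hr at 37 °C; viability read by CellTiter-Glo luminescence.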
RORg inh = blocks mouse ROR gamma transcriptional activity; 5.4% of 310,000 active; Potency, µM (doses to about 53.6 µM), most hits filed as inhibitors; Drosophila S2 Gal4-RORgamma UAS-luciferase reporter, 20 h; further: nearly all actives have a fitted effect of over 60% in size
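In this cell-based reporter format, copper sulfate (700 uM final) drives Gal4–ROR gamma fusion expression from a metallothionein promoter in Drosophila Schneider cells; compounds preincubated 1 hr, reporter read after 20 hr at ambient temperature.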
ELG1 DNA repair = ELG1-dependent DNA repair inhibition | HEK293T ELG1-luciferase reporter, luminescence, 16 h; DNA damage induced by 5-fluorouridine | Potency, µM (top dose mostly 46.1 µM), usual class: inhibitors | 2.3% of 330,000 active; further: nearly all actives have a fitted effect of over 55% in size
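DMSO vehicle served as the neutral condition. Each well held 2,000 cells given 5-fluorouridine plus compound; after 16 hr at 37 °C/5% CO2, ONE-Glo was added and luciferase measured 30 min later.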
TDP1 cell CPT = DT40-hTDP1 cell growth loss with CPT. chicken DT40 Tdp1-/-;hTDP1 cells + 20 nM CPT, ATP luminescence, 48 h. Potency, µM (series often up to 46.2 µM), actives largely listed as inhibitors. 12% of 420,000 active. AID 686979; further: nearly all actives have a fitted effect of over 55% in size
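Chicken DT40 Tdp1-/- cells complemented with human TDP1, 400 cells/well, exposed to compounds plus 20 nM camptothecin for at least 48 h at 37 C; viability read as ATP content by CellTiter-Glo luminescence.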
VP16 counter = Gal4-VP16 reporter inhibition counter-screen. Drosophila S2 Gal4-VP16 UAS-luciferase, luminescence, 20 h. Potency, µM (top dose mostly 53.6 µM), actives largely listed as inhibitors. 3.5% of 310,000 active. AID 2546;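 further: Gal4-VP16 expression switched on by copper sulfate through the metallothionein promoter; nearly all actives have a fitted effect of over 50% in size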
Large screens that a line does not name were inactive. The call rests on the fitted dose curve; in most records, active means well fitted curve in the direction sought with a large enough effect; inconclusive means small, poorly fitted or top-dose-only effect, or another doubt; inactive means no such curve, though single readings can be large; an effect the other way counts as inactive or inconclusive.

O=C(c1ccccc1)c1ccc(OCC(O)CNC2CCCc3ccccc32)cc1 (centres undefined)	TDP1 cell noCPT inconclusive, TDP1 cell CPT 16µM
Cc1cccc2cc(CN(Cc3cccs3)C(=S)NCC3CCCO3)c(=O)[nH]c12 (centres undefined)	TDP1 cell noCPT inconclusive, ELG1 DNA repair 16µM, TDP1 cell CPT inconclusive
COc1ccc(NS(=O)(=O)c2ccc(N3CCCC3=O)cc2)cn1	TDP1 cell noCPT 6.51µM, ELG1 DNA repair inconclusive, TDP1 cell CPT 4.61µM
CCCCN1C(=O)c2[nH]nc(-c3ccccc3O)c2C1c1ccc(OCc2ccccc2)cc1 (centres undefined)	TDP1 cell noCPT inconclusive, TDP1 cell CPT 18.4µM (no result: RORg inh, ELG1 DNA repair, VP16 counter)
FC(F)(F)Sc1ccc(NC(=S)NCc2ccccc2)cc1	ALOX12 inh 40µM, TDP1 cell noCPT 21µM, RORg inh 13µM, TDP1 cell CPT inconclusive, VP16 counter inconclusive
COc1cc(CNCCc2ccccc2)ccc1OCC(N)=O	VP16 counter inconclusive
O=S(=O)(Nc1ccc2c(c1)nc1n2CCN(Cc2ccccc2)C1)c1ccc(F)cc1	TDP1 cell noCPT inconclusive, ELG1 DNA repair inconclusive, TDP1 cell CPT 26µM
COCCNc1nc(SC)nc2sc3c(c12)CCN(C)C3	none
CC(C)CC(=O)OC1C(N2CCOCC2)c2c(ccc(/C=C/C(=O)N3CCOCC3)c2O)OC1(C)C (centres undefined)	TDP1 cell noCPT inconclusive, RORg inh inconclusive, ELG1 DNA repair 16µM, TDP1 cell CPT inconclusive
Cc1nnc(SCC(=O)Nc2cccc(S(=O)(=O)N(C)c3ccccc3)c2)s1	TDP1 cell noCPT 6.51µM, RORg inh inconclusive, ELG1 DNA repair inconclusive, TDP1 cell CPT 8.2µM, VP16 counter inconclusive
Cc1ccc(-n2c(COc3ccccc3)nnc2SCC(=O)O)cc1	ALOX12 inh inconclusive (no result: RORg inh, ELG1 DNA repair, VP16 counter)
C[C@@H](C(=O)NC1CCN(Cc2ccccc2)CC1)N1Cc2ccccc2C1=O	none (no result: TDP1 cell noCPT, RORg inh, ELG1 DNA repair, TDP1 cell CPT, VP16 counter)
CC(C)(C)NC(=O)N1CCCCCCNC(=O)[C@@H]2C[C@@H](c3nc(-c4cccnc4)no3)C[C@@H]21	none (no result: TDP1 cell noCPT, RORg inh, ELG1 DNA repair, TDP1 cell CPT, VP16 counter)
CN(C)C(=O)c1ccc(OC2CCN(C(=O)c3ccc(F)cc3F)CC2)nc1	none (no result: TDP1 cell noCPT, RORg inh, ELG1 DNA repair, TDP1 cell CPT, VP16 counter)
CC(C)C[C@H](NC(=O)[C@@H]1Cc2c([nH]c3ccccc23)C2c3ccccc3C(=O)N21)C(=O)NCC1CCCO1 (some centres undefined)	TDP1 cell noCPT inconclusive, TDP1 cell CPT 16µM
Cc1nc2ccc(S(=O)(=O)N(CC(=O)Nc3ccc(Cl)cc3)Cc3ccccc3)cc2s1	TDP1 cell noCPT 15µM, TDP1 cell CPT inconclusive (no result: RORg inh, ELG1 DNA repair, VP16 counter)
Cn1ncc(Cl)c1C(=O)NCc1ccc2c(c1)OCO2	TDP1 cell noCPT inconclusive, TDP1 cell CPT inconclusive, VP16 counter inconclusive
Cn1c(CN2CCCCC2)nc2cc(NS(=O)(=O)c3ccc(F)cc3)ccc21	TDP1 cell noCPT inconclusive
COc1ccccc1CNC(=O)c1ccc(-c2nc(CS(=O)(=O)c3ccc(C)cc3)c(C)o2)cc1	TDP1 cell noCPT 23µM, TDP1 cell CPT inconclusive (no result: RORg inh, ELG1 DNA repair, VP16 counter)
CCOC(=O)/C(C#N)=C(C)/C=C1\Sc2ccccc2N1CC	TDP1 cell noCPT 18µM, TDP1 cell CPT inconclusive
Cc1ccc(-c2nc3scc(CCNS(=O)(=O)c4ccc(Oc5ccccc5)cc4)n3n2)cc1	TDP1 cell noCPT inconclusive, TDP1 cell CPT inconclusive (no result: RORg inh, ELG1 DNA repair, VP16 counter)
COc1ccc(C(=O)Nc2cccc(S(=O)(=O)NC3=NCCCCC3)c2)cc1	none (no result: RORg inh, VP16 counter)
COc1ccc(C(=O)N2CCN(c3ccc([N+](=O)[O-])c(NCCc4ccc(OC)c(OC)c4)c3)CC2)cc1	TDP1 cell noCPT 2.59µM, RORg inh inconclusive, ELG1 DNA repair inconclusive, TDP1 cell CPT 4.11µM, VP16 counter 3.98µM
O=C(O)/C=C/c1ccccc1Br	none (no result: TDP1 cell noCPT, RORg inh, ELG1 DNA repair, TDP1 cell CPT, VP16 counter)
Cc1nn(C)cc1C(C(=O)NC1CCCCC1)N(C(=O)Cc1cccs1)c1ccc(Cl)cc1 (centres undefined)	TDP1 cell noCPT 6.51µM, TDP1 cell CPT 2.91µM
COc1ccc(Br)c(C(=O)OC(C)C(=O)Nc2c(C)n(C)n(-c3ccccc3)c2=O)c1 (centres undefined)	none (no result: TDP1 cell noCPT, RORg inh, ELG1 DNA repair, TDP1 cell CPT, VP16 counter)
